USP1-UAF1 inh: USP1/UAF1 (human) deubiquitinase inhibition. Potency, µM (titrated, usually from 57.1 µM), for the others: at the highest dose activity change, negative = inhibition, actives largely listed as inhibitors. actives 0.23% (n = 390,000). recombinant USP1/UAF1, Ub-Rhodamine cleavage fluorescence. AID 743255; further: potency means the concentration at half of the fitted maximal effect; nearly all actives have a fitted effect of over 60% in size
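Step one: compound is pinned into 1nM USP1/UAF1 in HEPES pH 7.8 buffer with TCEP. Step two: 15 min room-temperature incubation. Step three: Ub-Rho (150nM final) starts cleavage, tracked by fluorescence over six one-minute reads.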
FBPA coupling cs: counter-screen for Giardia aldolase inhibitors: coupling enzyme system; coupling enzyme system counterscreen, AmpLite Red fluorescence; activity change, negative = inhibition, % at 58.2 µM, hits read low; actives 0.67% (n = 290,000); AID 2472; in the data active means activity change below about -30%
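First, compound is pin-transferred into glyceraldehyde-3-phosphate coupling-enzyme reagent at 57.5 uM final and held 10 min at RT. Next, substrate, coupling system and AmpLite Red are added. After 20 min RT, fluorescence (525/598 nm) is read.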
Tau FP inhib: inhibitors of human tau fibril formation | K18 P301L tau heparin fibrillization, Alexa594 FP, 6 h | Potency, µM (top dose mostly 57.7 µM), inactives show at the highest dose activity, negative = inhibition, actives largely listed as inhibitors | AID 1468 | actives 0.39% (n = 280,000); further: potency means the concentration at half of the fitted maximal effect; nearly all actives have a fitted effect of over 55% in size
Target sequence (P10636 561-689 P618L limits assumed): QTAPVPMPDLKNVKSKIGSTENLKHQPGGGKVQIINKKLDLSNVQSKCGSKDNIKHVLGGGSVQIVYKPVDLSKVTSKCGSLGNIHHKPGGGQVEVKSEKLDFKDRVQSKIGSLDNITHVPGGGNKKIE
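Quantitative HTS format: compounds meet 15 uM recombinant K18 P301L tau and Alexa 594-tau tracer in 100 mM sodium acetate pH 7; 20 uM heparin triggers fibrillization at 37 C over 6 hr; FP gives the signal.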
Tau ThT inhib: inhibitors of human tau fibril formation, thioflavin T binding; P10636; recombinant tau K18 P301L, heparin-induced fibrillization, ThT fluorescence; Potency, µM (titrated, usually from 57.4 µM), inactives show top-dose activity, negative = inhibition, actives largely listed as inhibitors; actives 2.1% (n = 270,000); AID 1460; further: potency means the concentration at half of the fitted maximal effect; nearly all actives have a fitted effect of over 55% in size
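Aggregation was driven by heparin (20 uM final) acting on recombinant tau […] bearing P301L in 100 mM sodium acetate pH 7; fibrils were detected with Thioflavin T.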
Tau fluor counter: counter-screen for tau fibril formation inhibitors. actives 0.93% (n = 280,000). Potency, µM (doses to about 57.7 µM), for the others: top-dose activity change, negative = decrease. AID 1463. tau K18 P301L (four-repeat tau fragment) Alexa594 fluorescence, heparin fibrillization; further: potency means the concentration at half of the fitted maximal effect; nearly all actives have a fitted effect of over 55% in size
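Human K18 P301L tau (15 uM unlabeled plus 0.24 uM Alexa 594-labeled, final) in 100 mM sodium acetate pH 7 was mixed with compound and 20 uM heparin and incubated 6 hr at 37 C.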
* hit, by the source's call; ? = inconclusive; / = not tested or not shown; [ ] = remark or other dose. In the library only some 2.3% were active in any assay of this set; here they are far more common. Unless noted, the call rests on the fitted dose curve; in most records, active means well fitted curve in the direction sought with a large enough effect; inconclusive means small, poorly fitted or top-dose-only effect, or another doubt; inactive means no such curve, though single readings can be large; an effect the other way counts as inactive or inconclusive. On the % scale 0 is the no-effect control and ±100 the full control effect.

SMILES | USP1-UAF1 inh | FBPA coupling cs | Tau FP inhib | Tau ThT inhib | Tau fluor counter
COC(=O)c1ccc(CNC(=O)c2ccc(OC)c(S(=O)(=O)NC3CC3)c2)cc1 | -12.2% | / | / | / | /
COC(=O)c1c(-c2ccc(Cl)cc2)noc1N1CCN(c2ccc(C)cc2C)CC1 | -17.7% | / | 2.1% | -8.3% | -5.0%
C/C(N)=C(/C#N)C(=O)COC(=O)c1cc(-c2cccc3ccccc23)nc2ccccc12 | -12.3% | 2.0 | 11.2µM* | -3.2% | ?
COC(=O)c1c(-c2cccs2)csc1NC(=O)COc1c(C)ccc(C)c1C | -12.3% | / | ? | 20µM* | -19.2%
CCN1/C(=C/c2ccc3cc(C)ccc3[n+]2CC)Sc2ccc3sccc3c21 | -15.4% | / | / | / | /
O=C1C=C(Nc2cccc3cccnc23)c2ccccc2C1=O | 17.8µM* | -64.5* | / | / | /
CCOc1ccc(/C=C/C2=Cc3c(sc(NC(=O)CSc4n[nH]c(N)n4)c3C#N)C(C)(C)C2)cc1 | ? | -0.5 | -14.3% | 14.1µM* | ?
Cc1ccc(CSC2=NC(C)(C)Nc3ccccc32)c(C)c1 | ? | / | 3.8% | ? | 14.1µM*[quencher]
Nc1ncnc2oc(-c3ccco3)c(-c3ccco3)c12 | -6.5% | -30.8* | ? | 20µM* | ?
Cc1cc(C)c(S(=O)(=O)Nc2ccc(O)cc2)cc1C | -20.1% | -1.3 | 3.9% | -8.6% | -15.6%
CCOC(=O)CC1=C(C(=O)OCC)C(c2ccc(C)o2)C(C#N)=C(N)O1 (centres undefined) | -14.5% | 0.6 | 7.8% | -0.9% | 11.5%
COC(=O)N1C(/C=C/c2ccc3c(c2)OCO3)=Cc2ccccc2C1CC(C)=O (centres undefined) | / | -4.3 | -2.1%[11.6 µM] | -4.0%[11.5 µM] | -6.9%[11.6 µM]
O=Cc1cc(N=Nc2cccc(C(=O)O)c2)ccc1O | -24.8% | 21.4 | -8.3% | 3.98µM* | -12.6%
Cc1ccc(C(=O)CSC2=C(C#N)C(c3ccco3)C3=C(CCCC3=O)N2)cc1 (centres undefined) | -24.0% | 0.9 | 10.6% | 15.8µM* | -29.5%
COc1ccc(S(=O)(=O)Nc2cccc3ccc(O)cc23)cc1 | -15.8% | / | / | / | /
COc1ccc(-n2ccnc(NCc3cccs3)c2=O)cc1OC | -19.1% | / | -5.1% | -4.0% | -7.3%
O=C(CCCCCNC(=O)c1ccccc1)N=Nc1c(O)[nH]c2c(Br)cc(Br)cc12 | / | 8.8 | -0.7% | 6.31µM* | ?
CC[C@H](C)[C@H](NC(=O)[C@H](C)NC(=O)[C@H](Cc1cnc[nH]1)NC(=O)[C@@H]1CCCN1C(=O)CNC(=O)[C@H](CC(C)C)NC(=O)[C@H](CC(C)C)NC(=O)[C@H](Cc1ccc(O)cc1)NC(=O)CNC(=O)[C@H](C)NC(=O)[C@H](CO)NC(=O)[C@H](CC(N)=O)NC(=O)[C@H](CC(C)C)NC(=O)[C@@H](NC(=O)[C@H](Cc1c[nH]c2ccccc12)NC(=O)CN)[C@@H](C)O)C(=O)N[C@@H](CC(=O)O)C(=O)N[C@@H](CC(N)=O)C(=O)N[C@@H](Cc1cnc[nH]1)C(=O)N[C@@H](CCCNC(=N)N)C(=O)N[C@@H](CO)C(=O)N[C@@H](Cc1ccccc1)C(=O)N[C@@H](CO)C(=O)N[C@@H](CC(=O)O)C(=O)N[C@@H](CCCCN)C(=O)N[C@@H](Cc1cnc[nH]1)C(=O)NCC(=O)N[C@@H](CC(C)C)C(=O)N[C@H](C(N)=O)[C@@H](C)O | / | -1.3 | / | / | /
Cc1[nH]nc(-c2ccc(OCc3cnn(-c4ccccc4)c3)cc2O)c1Oc1ccc(F)cc1 | -13.1% | / | ? | 3.1% | ?
COC1=C(Nc2ccc(O)cc2)C(=O)c2ccccc2C1=O | ? | -32.5* | ? | 12.6µM* | ?
COc1ccc(C2C(C(=O)c3cccs3)=C(O)C(=O)N2c2nnc(C)s2)cc1OC (centres undefined) | 3.98µM* | 9.0 | -3.7% | -2.0% | 0.2%
CC(=O)n1c2ccccc2c2nc(NC(C)C)sc21 | -24.1% | -15.8 | ? | 22.4µM* | -25.8%
COc1cc(S(=O)(=O)NCCc2c(C)[nH]c3ccccc23)c(C)cc1C | -30.8% | / | ? | ? | 12.6µM*[quencher]
COc1ccc(OC)c(NC(=S)N(CCc2c(C)[nH]c3ccc(C)cc23)Cc2cccs2)c1 | -17.0% | -3.6 | 12.7% | -15.4% | 8.91µM*[quencher]
O=S(=O)(O)c1ccc(N=Nc2ccccc2)cc1 | -15.2% | 15.0 | 9.9% | -15.4% | -11.3%
SMILES | USP1-UAF1 inh | FBPA coupling cs | Tau FP inhib | Tau ThT inhib | Tau fluor counter
Clc1ccc(Nc2c(-c3ccccc3Cl)nc3ccc(Cl)cn23)cc1 | -33.8% | / | 6.0% | 0.2% | -20.4%
Cc1ccc(Nc2c(-c3ccccc3O)nc3cnccn23)cc1 | -11.4% | -3.9 | 10.3% | -17.2% | 17.8µM*[quencher]
COc1ccc(C(=O)N(C)c2ccccc2C(=O)NCCc2ccccc2)cc1 | -25.1% | -1.9 | / | / | /
Cc1ccc(C(=O)Oc2csc(=S)n2C(=O)c2ccc(C)cc2)cc1 | -7.4% | -0.2 | ? | 10µM* | -29.7%
CNc1ccc(Br)cc(C(=O)/C=C/c2cccc(OC)c2)c1=O | ? | -28.6 | -16.0% | 11.2µM* | ?
CC1CCN(c2ccc(/C=N\Nc3nncn3N)cc2[N+](=O)[O-])CC1 | ? | -19.0 | -3.2% | 10µM* | -29.4%
O=C(NCCc1ccc(Cl)cc1)C1(c2cccs2)CCOCC1 | 0.7% | / | -5.1% | 0.1% | -4.5%
CC1(C)O[C@H]2O[C@@H]([C@H](O)CON3C(=O)c4ccccc4C3=O)[C@H](O)[C@H]2O1 | / | 0.7 | -2.9%[11.6 µM] | -18.0%[11.5 µM] | -18.7%[11.6 µM]

Source: PubChem BioAssay (National Center for Advancing Translational Sciences (NCATS))
